Data as given in the supplement of paper PMC9794691.

Test system: PC9
Test: area under confluence curve of osimertinib + compound combination regimen (DTP regrowth); compare to osimertinib-only DTP control AUC of the same experiment (AUC (confluence x time, arbitrary))
Experimental: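 compare to osimertinib-only DTP control AUC of the same experiment; Long-term drug-tolerant persister (DTP) screen in EGFR-mutant NSCLC cell lines in 48-well plates. The test compound was given at one fixed dose with osimertinib, either upfront (from day 0 to the DTP stage at 10-21 days, then drug-free medium) or sequentially (osimertinib alone to the DTP stage, then the test compound). IncuCyte confluence was tracked until osimertinib-only controls regrew, and AUC was computed in Prism. AUC scale depends on experiment duration, so each row carries the same-experiment osimertinib-only DTP and DMSO control AUCs; combination activity = control minus combo AUC. Osimertinib dose not stated.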

[1] = test compound dose 1000 nM, dosing schedule: sequential, osimertinib-only DTP control AUC in same experiment: 15001, DMSO control AUC in same experiment: 22064
[2] = test compound dose 1000 nM, dosing schedule: upfront, osimertinib-only DTP control AUC in same experiment: 24924, DMSO control AUC in same experiment: 22064

Cc1nc(-c2nc(-c3ccc(OC(F)(F)F)cc3)no2)nn1Cc1cccc(N2CCC(S(C)(=O)=O)CC2)c1 + C=CC(=O)Nc1cc(Nc2nccc(-c3cn(C)c4ccccc34)n2)c(OC)cc1N(C)CCN(C)C [osimertinib]
area under confluence curve (test compound dose 10 nM, dosing schedule: sequential, osimertinib-only DTP control AUC in same experiment: 11178, DMSO control AUC in same experiment: 18385): 9950 | area under confluence curve (test compound dose 10 nM, dosing schedule: sequential, osimertinib-only DTP control AUC in same experiment: 12231, DMSO control AUC in same experiment: 19076): 3870 | area under confluence curve (test compound dose 10 nM, dosing schedule: upfront, osimertinib-only DTP control AUC in same experiment: 16535, DMSO control AUC in same experiment: 19076): 12500 | area under confluence curve (test compound dose 10 nM, dosing schedule: upfront, osimertinib-only DTP control AUC in same experiment: 16887, DMSO control AUC in same experiment: 18385): 15300

COC(=O)c1ccc([C@H]2c3[nH]c4ccccc4c3C[C@H](C(=O)OC)N2C(=O)CCl)cc1 + C=CC(=O)Nc1cc(Nc2nccc(-c3cn(C)c4ccccc34)n2)c(OC)cc1N(C)CCN(C)C [osimertinib]
area under confluence curve (test compound dose 100 nM, dosing schedule: sequential, osimertinib-only DTP control AUC in same experiment: 8716, DMSO control AUC in same experiment: 45737): 655 | area under confluence curve (test compound dose 100 nM, dosing schedule: sequential, osimertinib-only DTP control AUC in same experiment: 10175, DMSO control AUC in same experiment: 27958): 1250 | area under confluence curve (test compound dose 100 nM, dosing schedule: sequential, osimertinib-only DTP control AUC in same experiment: 14030, DMSO control AUC in same experiment: 30326): 1840 | area under confluence curve (test compound dose 100 nM, dosing schedule: upfront, osimertinib-only DTP control AUC in same experiment: 11096, DMSO control AUC in same experiment: 45737): 12700 | area under confluence curve (test compound dose 100 nM, dosing schedule: upfront, osimertinib-only DTP control AUC in same experiment: 16134, DMSO control AUC in same experiment: 27958): 13900 | area under confluence curve (test compound dose 100 nM, dosing schedule: upfront, osimertinib-only DTP control AUC in same experiment: 20885, DMSO control AUC in same experiment: 30326): 13600

CCN1CCN(Cc2ccc(Nc3ncc(F)c(-c4cc(F)c5nc(C)n(C(C)C)c5c4)n3)nc2)CC1 [Abemaciclib] + C=CC(=O)Nc1cc(Nc2nccc(-c3cn(C)c4ccccc34)n2)c(OC)cc1N(C)CCN(C)C [osimertinib]
area under confluence curve (test compound dose 100 nM, dosing schedule: sequential, osimertinib-only DTP control AUC in same experiment: 10725, DMSO control AUC in same experiment: 30578): 2310 | area under confluence curve (test compound dose 100 nM, dosing schedule: sequential, osimertinib-only DTP control AUC in same experiment: 15163, DMSO control AUC in same experiment: 28684): 7750 | area under confluence curve (test compound dose 100 nM, dosing schedule: sequential, osimertinib-only DTP control AUC in same experiment: 23366, DMSO control AUC in same experiment: 88996): 7100 | area under confluence curve (test compound dose 100 nM, dosing schedule: upfront, osimertinib-only DTP control AUC in same experiment: 10245, DMSO control AUC in same experiment: 30578): 6070 | area under confluence curve (test compound dose 100 nM, dosing schedule: upfront, osimertinib-only DTP control AUC in same experiment: 21337, DMSO control AUC in same experiment: 28684): 15800 | area under confluence curve (test compound dose 100 nM, dosing schedule: upfront, osimertinib-only DTP control AUC in same experiment: 29852, DMSO control AUC in same experiment: 88996): 6410

Cc1c[nH]c2nc(Nc3ccc(N4CCN(C)CC4)c(F)c3)nc(-c3cccc(CC#N)c3)c12 + C=CC(=O)Nc1cc(Nc2nccc(-c3cn(C)c4ccccc34)n2)c(OC)cc1N(C)CCN(C)C [osimertinib]
area under confluence curve (test compound dose 300 nM, dosing schedule: sequential, osimertinib-only DTP control AUC in same experiment: 12535, DMSO control AUC in same experiment: 43316): 1010 | area under confluence curve (test compound dose 300 nM, dosing schedule: sequential, osimertinib-only DTP control AUC in same experiment: 15163, DMSO control AUC in same experiment: 28684): 4860 | area under confluence curve (test compound dose 300 nM, dosing schedule: sequential, osimertinib-only DTP control AUC in same experiment: 29087, DMSO control AUC in same experiment: 30008): 25200 | area under confluence curve (test compound dose 300 nM, dosing schedule: upfront, osimertinib-only DTP control AUC in same experiment: 15354, DMSO control AUC in same experiment: 43316): 3200 | area under confluence curve (test compound dose 300 nM, dosing schedule: upfront, osimertinib-only DTP control AUC in same experiment: 21337, DMSO control AUC in same experiment: 28684): 6800 | area under confluence curve (test compound dose 300 nM, dosing schedule: upfront, osimertinib-only DTP control AUC in same experiment: 34430, DMSO control AUC in same experiment: 30008): 25900

Cn1cnc2c(F)c(Nc3ccc(Br)cc3Cl)c(C(=O)NOCCO)cc21 [Selumetinib] + C=CC(=O)Nc1cc(Nc2nccc(-c3cn(C)c4ccccc34)n2)c(OC)cc1N(C)CCN(C)C [osimertinib]
area under confluence curve (test compound dose 300 nM, dosing schedule: sequential, osimertinib-only DTP control AUC in same experiment: 14554, DMSO control AUC in same experiment: 49189): 10400 | area under confluence curve (test compound dose 300 nM, dosing schedule: upfront, osimertinib-only DTP control AUC in same experiment: 24473, DMSO control AUC in same experiment: 49189): 11200

Cc1nc2nc(C)c(O[C@@H]3CCN(c4ccc(-c5ccc(CN6CCOCC6)nn5)cc4)C3)c(C)n2n1 + C=CC(=O)Nc1cc(Nc2nccc(-c3cn(C)c4ccccc34)n2)c(OC)cc1N(C)CCN(C)C [osimertinib]
area under confluence curve (test compound dose 1000 nM, dosing schedule: sequential, osimertinib-only DTP control AUC in same experiment: 10725, DMSO control AUC in same experiment: 30578): 14600 | area under confluence curve (test compound dose 1000 nM, dosing schedule: upfront, osimertinib-only DTP control AUC in same experiment: 10245, DMSO control AUC in same experiment: 30578): 12400

O=C(CCCCCCC(=O)Nc1ccccc1)NO [Vorinostat] + C=CC(=O)Nc1cc(Nc2nccc(-c3cn(C)c4ccccc34)n2)c(OC)cc1N(C)CCN(C)C [osimertinib]
area under confluence curve (test compound dose 1000 nM, dosing schedule: sequential, osimertinib-only DTP control AUC in same experiment: 12065, DMSO control AUC in same experiment: 48219): 7830 | area under confluence curve (test compound dose 1000 nM, dosing schedule: sequential, osimertinib-only DTP control AUC in same experiment: 14002, DMSO control AUC in same experiment: 31239): 6670 | area under confluence curve (test compound dose 1000 nM, dosing schedule: upfront, osimertinib-only DTP control AUC in same experiment: 22175, DMSO control AUC in same experiment: 31239): 7410 | area under confluence curve (test compound dose 1000 nM, dosing schedule: upfront, osimertinib-only DTP control AUC in same experiment: 22645, DMSO control AUC in same experiment: 48219): 10400

CCn1nc(C2CCN(C(=O)CCO)CC2)nc1-c1cnc(N)c(-c2nnc(C(C)(C)C)o2)n1 + C=CC(=O)Nc1cc(Nc2nccc(-c3cn(C)c4ccccc34)n2)c(OC)cc1N(C)CCN(C)C [osimertinib]
area under confluence curve (test compound dose 1000 nM, dosing schedule: sequential, osimertinib-only DTP control AUC in same experiment: 12535, DMSO control AUC in same experiment: 43316): 3140 | area under confluence curve (test compound dose 1000 nM, dosing schedule: sequential, osimertinib-only DTP control AUC in same experiment: 15163, DMSO control AUC in same experiment: 28684): 9440 | area under confluence curve (test compound dose 1000 nM, dosing schedule: upfront, osimertinib-only DTP control AUC in same experiment: 15354, DMSO control AUC in same experiment: 43316): 5490 | area under confluence curve (test compound dose 1000 nM, dosing schedule: upfront, osimertinib-only DTP control AUC in same experiment: 21337, DMSO control AUC in same experiment: 28684): 15400

Cc1cccc(-c2[nH]c(C(C)(C)C)nc2-c2ccc3nccnc3c2)n1 + C=CC(=O)Nc1cc(Nc2nccc(-c3cn(C)c4ccccc34)n2)c(OC)cc1N(C)CCN(C)C [osimertinib]
area under confluence curve (test compound dose 1000 nM, dosing schedule: sequential, osimertinib-only DTP control AUC in same experiment: 13130, DMSO control AUC in same experiment: 20567): 13600 | area under confluence curve [1]: 14500 | area under confluence curve (test compound dose 1000 nM, dosing schedule: upfront, osimertinib-only DTP control AUC in same experiment: 18577, DMSO control AUC in same experiment: 20567): 20300 | area under confluence curve [2]: 25300

C[C@@H](Oc1cc(-c2cnn(C3CCNCC3)c2)cnc1N)c1c(Cl)ccc(F)c1Cl [Crizotinib] + C=CC(=O)Nc1cc(Nc2nccc(-c3cn(C)c4ccccc34)n2)c(OC)cc1N(C)CCN(C)C [osimertinib]
area under confluence curve [1]: 8360 | area under confluence curve [2]: 7510
